Assay [1] is described as follows: reducers of endogenous Her2 protein level, primary screen, SKBR3 breast tumor cells, AlphaScreen, ATP viability (AID 461;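 active = Her2 level under about 52% in both replicate screens, with viability over 70% of control, limit read from the data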;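 as to Her2 level: lower value means less Her2 protein in the cells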;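 as to viability: percent of carrier control wells set as 100% viability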). As to conditions: 18-24 h, measured here: SKBR3 viability, ATP luminescence, at 10 µM. (Alpha assays give light when donor and acceptor beads are brought close together.)
Assay [2] deals with Receptor tyrosine-protein kinase erbB-2 (Homo sapiens) (UniProt P04626). The description is as above. As to conditions: 18-24 h, at 10 µM, stronger effect = lower value.
Assay [3] in a line: SK-BR-3 cell growth inhibitors, pilot screen, 24 h, human (AID 572;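 active = viability at or below 10% of carrier control in both of two separate runs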;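 also: compound exposure lasted between 18 and 24 h rather than exactly 24 h; 100% = carrier-treated control wells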). As to conditions: SK-BR-3 viability, CellTiter-Glo luminescence, at 10 µM, stronger effect = lower value. Background: Cellular ATP, detected with luciferase, serves as a proxy for viable cell number.
Assay [4] in a line: HUVEC growth inhibition – cell-based, human, primary screen (AID 575;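 active = viability at or below 30% in both replicate assays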;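 also: 100% = median of untreated cell wells with 0.1% DMSO on each plate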). Particulars: HUVEC proliferation, CellTiter-Glo luminescence, 72 h; at 10 µM; stronger effect = lower value.
Assay [5] can be described thus: growth inhibitors of H69AR lung tumor, primary screen, human, duplicate replicates (AID 580;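 active = viability at or under a set limit in both replicates, limit being median viability minus 3 SD, cut at about 48% in these data, passing the limit was not always enough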;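 also: 100% = mean luminescence of untreated wells and 0% = no signal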). As to conditions: H69AR lung tumor cells viability, ATP luminescence, 72 h; at 10 µM; stronger effect = lower value.
A short description of assay [6]: reversal of MRP1-mediated doxorubicin resistance, pilot screen, H69AR cells, doxorubicin co-treatment (AID 601;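 active = viability loss from added drug above about 55%, and viability with drug at most 40%, in both replicates, limit read from the data, passing the limit was not always enough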). Particulars: CellTiter-Glo, 72 h, at 10 µM; for differential viability (reversal): stronger effect = higher value.
A short description of assay [7]: 384-well plate pilot, post-Golgi transport modulator project, inhibition of yeast transport mutant growth (AID 636; in the data active = inhibition above about 31%). Particulars: absorbance 615 nm, about 18 h, stronger effect = higher value.
Assay [8] can be described thus: growth suppression of yeast trafficking mutant, preliminary HTS, modulators of trafficking downstream of Golgi apparatus project, 1536-format plate, OD 615 nm (AID 637; in the data active = inhibition above about 30%). Particulars: yeast transport mutant growth, absorbance 615 nm, 18 h; stronger effect = higher value.
A short description of assay [9]: OD615 S. cerevisiae growth inhibition, permissive medium, pilot counter-assay, permissive growth control for S. cerevisiae lifespan shortening project (AID 705;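 active = growth inhibition above 25% in both replicates, a cutoff set 3 SD above the mean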). As to conditions: OD615, 24 h, at 10 µM, stronger effect = higher value.
Assay [10] can be described thus: Restrictive medium S. cerevisiae growth inhibition, OD615, pilot screen of yeast lifespan reduction project, restrictive growth control (AID 706;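 active = growth inhibition above a set limit, 3 SD over mean compound inhibition, in both replicates, cut at about 43% in these data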;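 also: modified DeaD lifespan yeast strain shifted to restrictive glucose medium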). Particulars: OD615, 48 h, at 10 µM, stronger effect = higher value.
Assay [11] is described as follows: viability gain of MRP-1-high H69AR cells under doxorubicin, pilot screen, MRP-1 activator project, CellTiter-Glo, duplicate (AID 807;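 active = viability increase at or above a cutoff of the median across tested compounds plus 3 SD, cut at about 8.5% in these data, passing the limit was not always enough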;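 also: compound pretreatment 18-22 h then 72 h combined with doxorubicin; 0% = doxorubicin alone and 100% = vehicle without doxorubicin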). As to conditions: H69AR viability with doxorubicin, CellTiter-Glo luminescence; at 10 µM; stronger effect = higher value.
A short description of assay [12]: growth suppression of beta-catenin knockout HCT116, pilot screen, human colon tumor cells (AID 823;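 active = cell viability at or below a set limit in both duplicate runs, the limit being the all-compound median minus 4 SD, cut at about 23% in these data, passing the limit was not always enough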;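 also: 0% = wells killed by 20 µM Hyamine and 100% = untreated DMSO cell wells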). As to conditions: CellTiter-Glo, 60 h, at 10 µM, stronger effect = lower value.
The nature of assay [13]: growth suppression of PTEN-deleted HCT116, pilot screen, cell-based, HCT116 clonal line, CellTiter-Glo (AID 824;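 active = viability at or below 27.92% in each of two runs, the all-compound median minus 4 SD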;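 also: 0% = 20 µM Hyamine control and 100% = vehicle cell control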). Particulars: 60 h, at 10 µM, stronger effect = lower value.
Assay [14] can be described thus: inhibitors of the yeast RAM network, pilot screen, dse1pr::URA3 reporter, 5-FOA selection (AID 869).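 Also: 0% = DMSO wells with no growth and 100% = 10 µM 1-NA-PP1 with full growth; RAM network block rescues cells from 5-FOA so hits raise OD615 growth.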 Particulars: S. cerevisiae dse1pr::URA3 5-FOA growth, OD615, 2 d; at 10 µM; stronger effect = higher value; strain carries analog-sensitive mutant Cbk1 kinase.
Assay [15] can be described thus: RAM signaling pathway blockade in yeast – S. cerevisiae, Pdr1DBD-CYC8 efflux-inhibited sensitized strain, primary screen (AID 1298;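 active = RAM network inhibition above 8.4% in each of two replicates, 3 SD over the compound average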;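 also: 0% = DMSO untreated cells without growth and 100% = 10 µM 1-NA-PP1 full growth; higher means more yeast growth rescued from 5-FOA killing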). Particulars: S. cerevisiae cbk1-as DSE1-URA3 strain, 5-FOA growth OD615, 2 d; at 50 µM; stronger effect = higher value.
The mark [16] stands for this setting: H69AR cells + 2 uM doxorubicin, measured here: viability with 2 uM doxorubicin, stronger effect = lower value.
Where [17] appears, read: H69AR cells, compound alone cytotoxicity.

Records with an inconclusive call do not appear. Activity calls are given as the source filed them.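 The calls were made as follows, unless noted: active = inhibition over a set limit, the all-compound mean plus 3 SD, in both replicate runs; inconclusive = over that limit in just one replicate run; inactive = at or under that limit in both runs.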

The viability is a read-out of living cells in per cent, often relative to untreated cells. As a reminder, the inhibition is the relative decrease from the control value, in per cent.

Chain of Receptor tyrosine-protein kinase erbB-2 (Homo sapiens) (P04626 whole entry, looked up): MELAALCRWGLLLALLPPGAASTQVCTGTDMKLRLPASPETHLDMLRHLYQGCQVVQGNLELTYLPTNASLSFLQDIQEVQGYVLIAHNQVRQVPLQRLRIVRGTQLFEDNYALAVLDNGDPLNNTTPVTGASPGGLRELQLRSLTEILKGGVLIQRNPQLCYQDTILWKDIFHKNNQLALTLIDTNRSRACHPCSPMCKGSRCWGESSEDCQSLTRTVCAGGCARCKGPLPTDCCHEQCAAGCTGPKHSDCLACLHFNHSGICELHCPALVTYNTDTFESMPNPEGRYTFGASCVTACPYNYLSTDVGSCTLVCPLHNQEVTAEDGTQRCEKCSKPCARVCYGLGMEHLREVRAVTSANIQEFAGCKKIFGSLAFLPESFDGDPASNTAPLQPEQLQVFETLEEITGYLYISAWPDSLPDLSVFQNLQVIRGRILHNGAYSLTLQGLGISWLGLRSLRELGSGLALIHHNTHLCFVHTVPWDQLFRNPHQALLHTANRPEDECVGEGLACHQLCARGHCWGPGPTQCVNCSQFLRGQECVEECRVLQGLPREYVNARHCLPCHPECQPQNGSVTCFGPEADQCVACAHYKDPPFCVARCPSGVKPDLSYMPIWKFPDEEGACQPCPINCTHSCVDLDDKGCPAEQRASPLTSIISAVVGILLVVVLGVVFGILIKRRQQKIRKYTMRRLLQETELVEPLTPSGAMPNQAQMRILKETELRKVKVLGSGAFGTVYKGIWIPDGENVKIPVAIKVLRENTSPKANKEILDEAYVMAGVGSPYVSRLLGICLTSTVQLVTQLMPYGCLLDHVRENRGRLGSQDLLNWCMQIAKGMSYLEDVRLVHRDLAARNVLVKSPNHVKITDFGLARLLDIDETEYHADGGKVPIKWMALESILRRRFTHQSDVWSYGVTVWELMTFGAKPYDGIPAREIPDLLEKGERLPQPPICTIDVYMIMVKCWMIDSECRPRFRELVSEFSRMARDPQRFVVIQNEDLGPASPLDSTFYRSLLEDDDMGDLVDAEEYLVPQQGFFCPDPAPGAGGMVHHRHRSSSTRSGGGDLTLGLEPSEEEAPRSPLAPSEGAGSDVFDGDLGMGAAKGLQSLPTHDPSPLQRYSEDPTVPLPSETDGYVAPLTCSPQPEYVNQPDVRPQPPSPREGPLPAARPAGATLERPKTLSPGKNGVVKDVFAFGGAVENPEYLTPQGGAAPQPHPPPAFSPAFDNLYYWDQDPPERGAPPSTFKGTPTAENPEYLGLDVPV

Turning to `CCOCCCNC(=O)Cn1cc2c(n1)CCCCC2`, the viability in assay [1] was 114%; in assay [3], 114% (inactive); in assay [4] it was 109% (inactive); in assay [5] it was 103% (inactive); in [6] (setting [16]), 96.8%; in [6] (setting [17]), 103%. In addition, the viability in assay [12] is 100% (inactive); in assay [13], 99.9% (inactive). Moreover, in assay [2], the Her2 level was 104% (inactive). In assay [6] (H69AR cells + 2 uM doxorubicin), the differential viability (reversal) was 6.04% (inactive). For the same compound, the inhibition is 1.03% (inactive) in assay [7], 2.67% (inactive) in assay [8] and 2.07% (inactive) in assay [14]. In addition, the growth inhibition in assay [9] was -3.18% (inactive); in assay [10] it was -3.17% (inactive). Besides, in [11], the viability increase is -0.62% (inactive). In assay [15], the RAM network inhibition was 3.72% (inactive).

In the case of `CCCCNC(=O)Cn1c(=O)n(C)c2ccccc21`, the viability in assay [1] is 105%; in assay [3], 105% (inactive); in assay [4], 84.4% (inactive); in assay [5] it was 88.5% (inactive); in [6] (setting [16]), 91.2%; in assay [6] (setting [17]), 88.5%. The viability in assay [12] is 106% (inactive); in assay [13], 101% (inactive). In assay [2], the Her2 level is 96.5% (inactive). In addition, the differential viability (reversal) in assay [6] (H69AR cells + 2 uM doxorubicin) is -2.7% (inactive). The inhibition is -5.07% (inactive) in [7], -2% (inactive) in assay [8] and 1.49% (inactive) in assay [14]. Moreover, the growth inhibition in assay [9] is -9.7% (inactive); in assay [10] it was -4.06% (inactive). In addition, the viability increase in assay [11] was -0.03% (inactive). In addition, in assay [15], the RAM network inhibition is -1.79% (inactive).

In the case of `CC(=O)Nc1ccc(S(=O)(=O)N2CCN(C(=O)CCC3CCCC3)CC2)cc1`, the viability in assay [1] was 84%; in [3] it was 84% (inactive); in assay [4] it was 99% (inactive); in [5], 92.9% (inactive); in [6] (setting [16]), 103%; in [6] (setting [17]), 92.9%. The viability in assay [12] was 78.7% (inactive); in assay [13] it was 81.8% (inactive). Further, in assay [2], the Her2 level was 98.5% (inactive). The differential viability (reversal) in assay [6] (H69AR cells + 2 uM doxorubicin) was -9.75% (inactive). Besides, the inhibition is -1.2% (inactive) in assay [7], -4.35% (inactive) in assay [8] and 0.505% (inactive) in [14]. In addition, the results for the growth inhibition in assay [9] and in assay [10] were 0.295% (inactive) and -1.04% (inactive), respectively. For the same compound, the viability increase in [11] was -2.79% (inactive). Also, the RAM network inhibition in assay [15] is 2.16% (inactive).

Consider `CC1CCN(c2oc(-c3ccccc3F)nc2C#N)CC1`, for which the viability in [1] was 82%; in assay [3] it was 82% (inactive); in [4], 78.7% (inactive); in assay [5], 92% (inactive); in [6] (setting [16]), 84.5%; in assay [6] (setting [17]), 92%. Besides, the figures for the viability in assay [12] and in [13] were 89.4% (inactive) and 88.9% (inactive), respectively. For the same compound, in assay [2], the Her2 level is 95% (inactive). In addition, the differential viability (reversal) in [6] (H69AR cells + 2 uM doxorubicin) was 7.56% (inactive). Moreover, the inhibition in assay [7] is -2.27% (inactive); in assay [8] it was 2.79% (inactive); in assay [14], 0.425% (inactive). In addition, the growth inhibition in [9] was -14.9% (inactive); in assay [10], -13.1% (inactive). For the same compound, the viability increase in assay [11] was 0.34% (inactive). Moreover, the RAM network inhibition in [15] was 2.79% (inactive).

Regarding `COc1cccc(CNC(=O)Cn2c(=O)oc3ccccc32)c1OC`, the viability was 110% in assay [1]; 110% (inactive) in assay [3]; 89.8% (inactive) in assay [4]; 92.3% (inactive) in assay [5]; 92.2% in [6] (setting [16]); 92.3% in assay [6] (setting [17]). The results for the viability in assay [12] and in assay [13] were 104% (inactive) and 91% (inactive), respectively. For the same compound, the Her2 level in assay [2] was 99% (inactive). Besides, the differential viability (reversal) in [6] (H69AR cells + 2 uM doxorubicin) was 0.115% (inactive). Moreover, the inhibition in assay [7] is -6.27% (inactive); in [8] it was -0.67% (inactive); in [14], 0.75% (inactive). Also, the growth inhibition in assay [9] is -9.48% (inactive); in assay [10], -12.4% (inactive). In addition, in [11], the viability increase is -0.35% (inactive). Also, the RAM network inhibition in [15] is -0.26% (inactive).
